Screening results from PubChem.
Sfp inh: qHTS Assay for Inhibitors of Bacillus subtilis Sfp phosphopantetheinyl transferase (PPTase). 4'-phosphopantetheinyl transferase ffp (Bacillus subtilis), Q9F4F7. Biochemical Sfp PPTase activity, qHTS. Potency, µM, for inactives: largest response in the series, negative = inhibition, usual class: inhibitors. hit rate 3.5% among 310,000. AID 1490, 2009;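 note: the enzyme is Sfp with the accession as filed and its product quenches rhodamine fluorescence; potency is the fitted concentration of half-maximal effect; 0% = enzyme reaction without inhibitor and -100% = no enzyme wells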
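Compounds were incubated with enzyme (final 15 nM) for 15 min at room temperature before substrate addition started the reaction. Fluorescence at 525 nm excitation, 598 nm emission was recorded immediately and after 30 minutes.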
ClpP mod: qHTS Assay for Activators of ClpP; Potency, µM (series often up to 57.5 µM), inactives show at the top dose activity change, negative = active; hit rate 1.9% among 340,000; ATP-dependent Clp protease proteolytic subunit (Bacillus subtilis (strain 168)), P80244; AID 651965, 2013; purified B. subtilis ClpP, FRET peptide cleavage, 20 min; active = well fitted falling curve with a large enough effect; inconclusive = small, poorly fitted or top-dose-only effect; inactive = no such curve, though single readings can be large or run the other way; note: potency is the fitted concentration of half-maximal effect; the source files actives as falling curves though it sought activators and does not explain the sign; nearly all actives have a fitted effect of over 65% in size
Target sequence (P80244 whole entry, looked up): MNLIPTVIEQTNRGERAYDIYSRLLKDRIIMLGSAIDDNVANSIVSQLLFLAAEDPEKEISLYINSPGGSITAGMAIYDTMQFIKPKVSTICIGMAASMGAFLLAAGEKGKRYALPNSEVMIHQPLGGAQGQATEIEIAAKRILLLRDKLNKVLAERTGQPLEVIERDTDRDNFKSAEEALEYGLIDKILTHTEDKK
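Purified B. subtilis ClpP, 10 microg/mL final in Tris/HCl pH8 with KCl, BSA, glycerol and Tween-20, cleaved an Abz/nitrotyrosine-quenched decapeptide. Fluorescence (ex 320, em 430) was read at 0 and 20 min at room temperature. Delta was normalized to 5.8 microM ADEP and DMSO/no-enzyme controls.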
uPA surface inh: qHTS for Inhibitors of Cell Surface uPA Generation. AID 540303, 2011. cell surface uPA generation assay, qHTS. hit rate 0.31% among 330,000. Potency, µM (titrated, usually from 38.3 µM), for the others: at the highest dose activity change, negative = inhibition, usual class: inhibitors; active = well fitted inhibition curve with a large enough effect; inconclusive = small, poorly fitted or top-dose-only effect; inactive = no such curve, though single readings can be large or run the other way; tested in mouse RAW 264.7 cells; note: potency is the fitted concentration of half-maximal effect; % is set by controls: 0 for no effect and ±100 for the full control effect; nearly all actives have a fitted effect of over 55% in size
TCR act: Activators of T cell receptors: qHTS campaign; primary human leukocytes, anti-CD3, IL-2 HTRF, 48 h; Potency, µM (top dose mostly 9.22 µM), without a hit: top-dose activation of IL-2 secretion, actives largely listed as activators; 330,000 tested, under 10 active; note: % of control where 0% means no effect
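Primary human leukocytes were stimulated with a-CD3 beads plus compounds for 48 hr without co-stimulation; secreted IL-2 was quantified by HTRF using a-IL-2-K (europium cryptate) and a-IL-2-d2, excited at 320nm with acceptor emission read at 665nm.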
Starred values were filed as active, the others as inactive; ? = inconclusive; nt = no result shown; [ ] = dose if it differs, or a comment. Most compounds without a hit are left out; they make up all but 4.2% or so of the library. Unless noted, calls come from the whole dose curve; as a rule, active = well fitted curve in the direction sought with a large enough effect; inconclusive = small, poorly fitted or top-dose-only effect, or another doubt; inactive = no such curve, though single readings can be large; an effect the other way counts as inactive or inconclusive.

SMILES	Sfp inh	ClpP mod	uPA surface inh	TCR act
CC(C)=CCN1CCN(Cc2cccn2-c2ccccn2)CC1CCO (centres undefined)	2%	28µM*	-2%	nt
Cc1cccc(C(=O)N[C@@H]2c3ccccc3C[C@@H]2O)n1	nt	1%	12%	2%
C(=N\c1nccs1)/c1c[nH]c2ccccc12	45µM*	2%	-2%	3%
O=C(NCc1ccccc1)c1cc(C2CCCCN2S(=O)(=O)c2ccccc2)on1 (centres undefined)	nt	0%	nt	nt
CCCCCc1ccc(OCCCC[n+]2ccccc2)c(CCCCC)c1	35µM*	nt	-12%	7%
CCOC(=O)N1CCc2c(sc3c2C(=O)NC(c2ccccc2)N3)C1 (centres undefined)	56µM*	28µM*	-14%	2%
Oc1ccc(N2CCN(C(c3cccs3)c3nnnn3CCc3ccccc3)CC2)cc1 (centres undefined)	50µM*	-3%	-11%	0%
Cn1ncc2cc3c(Nc4ccc(Cl)cc4)cccc3nc21	nt	-20%	nt	nt
CC1(C)CC(=O)C2=C(C1)OC1=C(C(=O)CC(C)(C)C1)C2c1ccc(O)c([N+](=O)[O-])c1	8%	1%	3%	-1%
CCOc1cc(CNc2ccc3c(c2)CCC3)ccc1O	14%	-7%	-4%	-4%
O=C(Nc1ccc2c(c1)C(=O)N(c1ccccc1)C2=O)c1cccs1	15%	4%	1%	2%
CC(C(=O)NC(C)(C)C)N(C(=O)CS(=O)CC(=O)Nc1ccc(F)cc1)C1CCCC1 (centres undefined)	16%	1%	10%	-7%
CC(=O)N1[C@H](C)C=C[C@]1(Cc1ccccc1)C(=O)NCc1ccc(C)o1	22µM*	nt	nt	nt
Nc1nc(Cl)nc2c1ncn2[C@@H]1O[C@H](CO)[C@H](O)C1F (some centres undefined)	11%	nt	nt	nt
c1coc(-c2nn3c(Cn4nnc5ccccc54)nnc3s2)c1	45µM*	-2%	nt	-3%
CCOc1ccc2c(c1)nc(SCC(=O)c1ccc(Br)s1)n2C	32µM*	-2%	nt	15%
CCN(CC)CCOC(=O)c1ccc(N/C=C(/C#N)c2nc(-c3ccc(OC)cc3)cs2)cc1	56µM*	0%	1%	2%
CC(C)CN(C(=O)COC(=O)c1ccc2c(c1)NC(=O)CS2)C1CCS(=O)(=O)C1 (centres undefined)	50µM*	-2%	-6%	2%
COc1ccc(NC(=S)NCCc2ccccc2OC)c(OC)c1	89µM*	-3%	0%	3%
CCc1ccc2nc(NC(=O)c3ccc(N4C(=O)CCC4=O)cc3)sc2c1	22%	nt	2%	8%
O=C1C=C(Nc2ccccc2O)c2ccccc2C1=O	?	4%	-13%	8%
CCc1cnc2ccccc2c1/C=C/c1ccc(N(C)C)cc1	nt	0%	nt	nt
COc1cc(-c2n[nH]c(=O)o2)cc(OC)c1OC	-18%	16µM*	0%	?
COc1ccc(/C=N/Nc2cc(C)nc3ccc(Br)cc23)cc1	56µM*	nt	-6%	5%
Cc1sc2nc(-c3ccncc3)[nH]c(=O)c2c1-c1ccccc1	9%	nt	nt	8%[46.1 µM]
SMILES	Sfp inh	ClpP mod	uPA surface inh	TCR act
COc1ccccc1S(=O)(=O)N1CCN(c2nc(-c3cccs3)nc3ccccc23)CC1	nt	4%	nt	nt
Cc1ccc(-n2nc3c(c2NC(=O)c2ccc4c(c2)OCO4)CS(=O)(=O)C3)cc1	9%	-3%	-7%	2%
COc1ccc(OCc2cccc(C(=O)Nc3ccc(CN4CCCCC4)cc3)c2)cc1	-18%	2%	-14%	-10%
CC(C)CCOP(=O)(c1ccc(N(C)C)cc1)C(O)c1ccccn1 (centres undefined)	-2%	-7%	-1%	-13%
COc1ccc(CN(C)C(=O)CCl)cc1	1%	1%	?	-14%
COc1ccc(CC(=O)N/N=C\c2cc(Br)c(O)c(Br)c2)cc1	-2%	-13%	1%	4%
CCN(CC)CCOC(=O)c1ccc(NC(=O)Cn2ncc3c2-c2cc(C)ccc2OC3)cc1	nt	2%	nt	nt
CC1=NOC(=O)/C1=C\c1ccc(-c2ccccc2Br)o1	56µM*	3%	?	0%
CN1CCc2c(sc3c2C(=O)NC(c2ccc(-c4ccc(Cl)cc4)o2)N3)C1 (centres undefined)	50µM*	nt	-1%	0%
CC1CC(C)CN(CCOCCSc2ccc(Cl)cc2)C1 (centres undefined)	56µM*	nt	-3%	-2%
Cc1ccc(C2=C/C(=C/c3cccnc3)C(=O)O2)c(C)c1	50µM*	0%	0%	-1%[46.1 µM]
CCc1ccc(Nc2n[n+](-c3ccccc3)c(-c3ccc(OCc4ccccc4)cc3)s2)cc1	-7%	-5%	?	0%
COc1nc(C#N)nc(N2CCCCC2)n1	nt	-1%	nt	nt
CC(=O)NS(=O)(=O)c1ccc(NC(=O)/C=C/c2ccc(C)o2)cc1	5µM*	nt	2%	-2%
Cc1ccnc(NC(=O)c2cccc([N+](=O)[O-])c2C)c1	12%	nt	-4%	nt
CC(C)C[C@H](NC(=O)[C@@H](Cc1c[nH]c2ccccc12)NC(=O)[C@H](Cc1ccc(O)cc1)NC(=O)[C@H](CO)NC(=O)[C@H](Cc1c[nH]c2ccccc12)NC(=O)[C@H](Cc1cnc[nH]1)NC(=O)[C@@H]1CCC(=O)N1)C(=O)N[C@@H](CCCN=C(N)N)C(=O)N1CCC[C@H]1C(=O)NCC(N)=O	11%	nt	nt	nt
O=C(O)CC(Sc1n[nH]c(=S)s1)C(=O)O (centres undefined)	16µM*	1%	13%	8%
C=CCn1c(N)c(C(=O)NCCC2=CCCCC2)sc1=S	25µM*	-3%	-4%	nt
Cc1nc2ccccn2c1-c1ccnc(=S)[nH]1	10µM*	nt	1%	5%
CCN(CC)CCCNC(=O)c1cn(CC(C)C)c(=O)c2c1c1ccccc1n2C	2%	16µM*	-7%	-4%
COc1cccc(C(O)c2nc(/C=C/c3ccc(C(F)(F)F)cc3)cs2)c1 (centres undefined)	nt	28µM*	nt	nt
Cc1ccc(-n2nc(-c3ccco3)cc2C(=O)O)c(C)c1	10µM*	-1%	1%	-5%
Cc1cccc(C(=Cc2ccc([N+](=O)[O-])cc2)C(=O)O)c1	nt	1%	nt	nt
CC(NC(=O)C1CCCC1)C1CC2CCC1C2 (centres undefined)	4%	28µM*	7%	-3%[46.1 µM]
O=S(=O)(Nc1cc(Sc2ncn[nH]2)c(O)c2ccccc12)c1ccccc1	8.9µM*	nt	-13%	6%
Cc1ccc(S(=O)(=O)Nc2cc(C)c(O)c(Sc3n[nH]c(C)n3)c2)cc1	71µM*	nt	0%	-8%
COc1cc2cc(CN(CCc3cccc(C)c3)C(=S)NCCCN(C)C)c(=O)[nH]c2cc1OC	9%	28µM*	-4%	-7%
O=C(CNC(=S)N(Cc1ccccc1)Cc1cccnc1)NC1CC1	27%	25µM*	-1%	5%
Cc1ccc(C)c(NC(=S)Nc2cccc3cnccc23)c1	32µM*	nt	9%	nt
